Compounds without any hit were thinned out: in the full panel of roughly 79,000, 15% have a hit. Calls of active or inactive are those of the source. No stated cut-off is given here; in the data, active means growth inhibition above about 70%; inactive means the rest.
Columns and labels:
[1] = NCI Yeast Anticancer Drug Screen. Data for the sgs1 strain (AID 173);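 further: 0% = growth of vehicle-only control cultures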; settings: S. cerevisiae sgs1 mutant, hits give high values
Outline: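 Growth of a yeast strain bearing a defined genetic alteration is measured after compound treatment. Inhibition is expressed relative to vehicle-only controls.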

[2] = NCI Yeast Anticancer Drug Screen. Data for the mlh1 rad18 strain (AID 175); settings: S. cerevisiae mlh1 rad18 strain growth inhibition, hits give high values
Outline: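 Read-out is yeast growth inhibition, calculated against vehicle-only controls. The compound was applied to a strain engineered with DNA damage repair alterations.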

[3] = NCI Yeast Anticancer Drug Screen. Data for the rad18 strain (AID 177); settings: S. cerevisiae rad18 mutant growth inhibition, hits give high values
Outline: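 Growth of the mutant yeast strain after compound exposure, normalised to vehicle-only cultures.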

[4] = NCI Yeast Anticancer Drug Screen. Data for the rad52 strain (AID 147);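 further: 0% = growth of vehicle-treated control cultures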; settings: S. cerevisiae rad52 mutant growth inhibition, hits give high values
Outline: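 Compounds are applied to a genetically defined yeast strain lacking normal DNA damage repair, and inhibition of growth is expressed relative to cultures given vehicle only.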

[5] = NCI Yeast Anticancer Drug Screen. Data for the wt1 strain (AID 149);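 further: 0% = growth of vehicle-treated wt1 cultures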; settings: S. cerevisiae wt1 strain (SPY 50644) growth inhibition, hits give high values
Outline: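 Compounds are added to wt1 yeast cultures. Growth is then measured. Inhibition is expressed relative to vehicle-treated controls.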

[6] = NCI Yeast Anticancer Drug Screen. Data for the rad50EPP+ strain (AID 151);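 further: 0% = growth of vehicle-treated control cultures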; settings: S. cerevisiae rad50 mutant strain, hits give high values
Outline: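 Compounds were applied to the rad50EPP+ yeast strain, which bears a defined DNA repair alteration, and growth inhibition was determined relative to vehicle-treated cultures.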

[7] = NCI Yeast Anticancer Drug Screen. Data for the rad50 strain (AID 155);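 further: 0% = growth of vehicle-only cultures of the same strain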; settings: S. cerevisiae rad50 strain growth inhibition, hits give high values
Outline: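 Inhibition values express reduced yeast growth in compound-treated cultures relative to vehicle-treated controls.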

[8] = NCI Yeast Anticancer Drug Screen. Data for the rad14 strain (AID 159);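 further: 0% = growth of vehicle-treated control cultures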; settings: S. cerevisiae rad14 strain growth inhibition, hits give high values
Outline: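 A mutant yeast strain defective in DNA damage repair is treated with compound; inhibition of its growth is scored against untreated, vehicle-exposed cultures.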

[9] = NCI Yeast Anticancer Drug Screen. Data for the sgs1 mgt1 strain (AID 161);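 further: 0% = growth of cultures given vehicle only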; settings: S. cerevisiae sgs1 mgt1 strain, hits give high values
Outline: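 Genetically altered yeast, compound exposure, growth inhibition relative to vehicle.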

[10] = NCI Yeast Anticancer Drug Screen. Data for the CLN2oe strain (AID 163);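 further: 0% = growth of vehicle-only control cultures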; settings: S. cerevisiae CLN2oe strain, hits give high values
Outline: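 Growth of a genetically modified yeast strain is measured after compound exposure and compared with cultures given vehicle alone.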

[11] = NCI Yeast Anticancer Drug Screen. Data for the cln2 rad14 strain (AID 165);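 further: 0% = growth equal to vehicle treated cultures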; settings: S. cerevisiae cln2 rad14 strain, hits give high values
Outline: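 Compounds are applied to the cln2 rad14 yeast strain, and growth is then compared with that of vehicle-treated cultures to give inhibition.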

[12] = NCI Yeast Anticancer Drug Screen. Data for the bub3 strain (AID 167); settings: S. cerevisiae bub3 mutant strain, hits give high values
Outline: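 Steps: expose the mutant yeast strain to compound; grow alongside vehicle-treated cultures; measure growth; express inhibition against the vehicle cultures.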

[13] = NCI Yeast Anticancer Drug Screen. Data for the wt2 strain (AID 169);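 further: 0% = growth of vehicle-treated yeast cultures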; settings: S. cerevisiae wt2 strain growth inhibition, hits give high values
Outline: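 This strain belongs to a panel of yeast strains with defined genetic alterations in DNA damage repair or cell cycle control. Compounds are applied, and growth inhibition is measured against vehicle-treated cultures.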

[14] = NCI Yeast Anticancer Drug Screen. Data for the mlh1 strain (AID 171);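 further: 0% = growth of vehicle-treated control cultures of the same strain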; settings: S. cerevisiae mlh1 strain growth inhibition, hits give high values
Outline: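 Growth of the mutant yeast strain after compound exposure, expressed as inhibition relative to vehicle-only controls.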

[15] = NCI Yeast Anticancer Drug Screen. Data for the mgt1 strain (AID 153); settings: S. cerevisiae mgt1 mutant growth inhibition, hits give high values
Outline: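 Strain: mgt1 yeast, one of a set carrying defined DNA damage repair or cell cycle control alterations. Compound-treated growth compared with vehicle.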

[16] = NCI Yeast Anticancer Drug Screen. Data for the mec2-1 strain (AID 157); settings: S. cerevisiae mec2-1 strain, hits give high values
Outline: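 Strain: mec2-1 (DNA repair/cell cycle alteration). Compound exposure, then growth measured; inhibition expressed relative to vehicle.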

[17] = at 5.0 µM (retest, dose inferred, filed as 0.5)
[18] = at 50.0 µM (retest, dose inferred, filed as 5.0)

Measured: growth inhibition

O=c1c2ccccc2ncn1COCc1ccccc1
inactive: [1]; at 1.2 µM -49% | [1]; at 3.7 µM -34% | [1]; at 11.0 µM -37% | [1]; at 33.0 µM -21% | [1]; at 100.0 µM -7% | [2]; [17] 18% | [2]; [18] 30% | [2]; at 50.0 µM -22.1% | [3]; at 1.2 µM -3% | [3]; at 3.7 µM -5% | [3]; at 11.0 µM 3% | [3]; at 33.0 µM 9% | [3]; at 100.0 µM 26%

O=C(COC(=O)c1cc(O)c(O)c(O)c1)c1ccc(-c2ccccc2)cc1
inactive: [4]; at 1.2 µM -2% | [4]; at 3.7 µM 2% | [4]; at 11.0 µM 8% | [4]; at 33.0 µM 38% | [5]; at 1.2 µM -3% | [5]; at 3.7 µM -3% | [5]; at 11.0 µM -2% | [5]; at 33.0 µM 10% | [6]; at 1.2 µM 6% | [6]; at 3.7 µM 21% | [6]; at 11.0 µM 47% | [7]; at 1.2 µM -1% | [7]; at 3.7 µM 1% | [7]; [17] -16% | [7]; at 11.0 µM 11% | [7]; at 33.0 µM 42% | [7]; at 50.0 µM 45.9% | [8]; at 1.2 µM 1% | [8]; at 3.7 µM 1% | [8]; at 11.0 µM 9% | [8]; at 33.0 µM 44% | [9]; [17] 7% | [9]; at 50.0 µM 60.9% | [10]; at 1.2 µM -6% | [10]; at 3.7 µM -9% | [10]; at 11.0 µM -11% | [10]; at 33.0 µM -1% | [11]; [17] -84% | [11]; [18] -12% | [11]; at 50.0 µM 0.6% | [12]; at 1.2 µM -4% | [12]; at 3.7 µM -3% | [12]; [17] 3% | [12]; at 11.0 µM -3% | [12]; at 33.0 µM 21% | [12]; at 50.0 µM 59.2% | [13]; at 1.2 µM -3% | [13]; at 3.7 µM -5% | [13]; at 11.0 µM -4% | [13]; at 33.0 µM 66% | [14]; at 1.2 µM -3% | [14]; at 3.7 µM 0% | [14]; at 11.0 µM 4% | [14]; at 33.0 µM 57% | [2]; [17] 19% | [2]; at 50.0 µM 40.2% | [3]; at 1.2 µM -1% | [3]; at 3.7 µM 2% | [3]; at 11.0 µM 12% | [3]; at 33.0 µM 58%
active: [4]; at 100.0 µM 96% | [5]; at 100.0 µM 97% | [6]; at 33.0 µM 91% | [6]; at 100.0 µM 96% | [7]; [18] 94% | [7]; at 100.0 µM 95% | [8]; at 100.0 µM 95% | [9]; [18] 98% | [10]; at 100.0 µM 83% | [12]; [18] 97% | [12]; at 100.0 µM 97% | [13]; at 100.0 µM 95% | [14]; at 100.0 µM 95% | [2]; [18] 97% | [3]; at 100.0 µM 95%

COc1cc2ccc(/C=C\[N+](=O)[O-])cc2cc1OC
active: [4]; at 11.0 µM 70% | [4]; at 33.0 µM 97% | [4]; at 100.0 µM 94% | [5]; at 33.0 µM 98% | [5]; at 100.0 µM 96% | [6]; at 11.0 µM 83% | [6]; at 33.0 µM 98% | [6]; at 100.0 µM 96% | [15]; at 33.0 µM 97% | [15]; at 100.0 µM 95% | [7]; at 33.0 µM 96% | [7]; [18] 99% | [7]; at 50.0 µM 91% | [7]; at 100.0 µM 94% | [16]; at 33.0 µM 97% | [16]; [18] 99% | [16]; at 50.0 µM 90.5% | [16]; at 100.0 µM 95% | [9]; [18] 85% | [9]; at 50.0 µM 90.7% | [11]; at 50.0 µM 86.1% | [12]; at 33.0 µM 85% | [12]; at 50.0 µM 91.9% | [12]; at 100.0 µM 95% | [13]; at 33.0 µM 98% | [13]; at 100.0 µM 97% | [14]; at 33.0 µM 98% | [14]; at 100.0 µM 97% | [1]; at 33.0 µM 98% | [1]; at 100.0 µM 97% | [2]; [18] 98% | [2]; at 50.0 µM 92.3% | [3]; at 33.0 µM 97% | [3]; at 100.0 µM 93%
inactive: [4]; at 1.2 µM 1% | [4]; at 3.7 µM 13% | [5]; at 1.2 µM -24% | [5]; at 3.7 µM -25% | [5]; at 11.0 µM -37% | [6]; at 1.2 µM 18% | [6]; at 3.7 µM 39% | [15]; at 1.2 µM -18% | [15]; at 3.7 µM -23% | [15]; at 11.0 µM 24% | [7]; at 1.2 µM -5% | [7]; at 3.7 µM 26% | [7]; [17] 44% | [7]; at 11.0 µM 51% | [16]; at 1.2 µM 10% | [16]; at 3.7 µM -34% | [16]; [17] 29% | [16]; at 11.0 µM 38% | [9]; [17] 11% | [11]; [17] -14% | [11]; [18] -25% | [12]; at 1.2 µM -30% | [12]; at 3.7 µM -21% | [12]; [17] 17% | [12]; at 11.0 µM -22% | [12]; [18] 53% | [13]; at 1.2 µM -14% | [13]; at 3.7 µM 4% | [13]; at 11.0 µM 22% | [14]; at 1.2 µM -36% | [14]; at 3.7 µM -36% | [14]; at 11.0 µM 19% | [1]; at 1.2 µM -4% | [1]; at 3.7 µM 16% | [1]; at 11.0 µM 47% | [2]; [17] 45% | [3]; at 1.2 µM -17% | [3]; at 3.7 µM -33% | [3]; at 11.0 µM 18%

Reference: PubChem BioAssay (NCI)
